# From PubChem BioAssay AID1947 (The Scripps Research Institute Molecular Screening Center, 2009)
# The whole screen tested about 300,000 compounds, of which about 990 (0.33%) were called active. This is one part of a sample in which actives are shown more often than they occur. Unmarked numbers belong to inactive results.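 The calls were made as follows: active = inhibition above the screen mean inhibition plus 3 SD, computed separately per campaign (cut at about 18% in these data); inactive = the rest.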
# System: Fam108B (ABHD17B) serine hydrolase [Mus musculus]
# Assay: inhibition of Fam108B (ABHD17B) hydrolase – biochemical, fluorescence polarization, counter-screen for RBBP9 inhibitor project, primary screen (AID 1947);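 also: inhibitors lower polarization as less probe binds the enzyme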
# Settings: recombinant Fam108B, FP-Rh probe fluorescence polarization; at 9.51 µM; active compounds read high
row,SMILES,inhibition
1,O=C(NNC(=O)c1ccc(-c2ccccc2)cc1)Nc1ccccc1,-2.01%
2,COc1ccc(Nc2nc(-c3cccnc3)nc3ccccc23)cn1,-1.81%
3,CCOc1ccc2nc(/N=C/c3nc(-c4ccccc4)oc3O)sc2c1,5.88%
4,CCOC(=O)N1CCC(O)(c2cc(C)c(C)cc2C)CC1,1.15%
5,CCC(=O)Nc1cccc(C2=NOC3(C2)C[C@@H](C(N)=O)N(C(=O)c2cc([N+](=O)[O-])cc([N+](=O)[O-])c2C)C3)c1 (some centres not stated),3.54%
6,Cc1nn(-c2ccccc2)c2c1C(c1ccc(F)cc1)C(C#N)=C(N)O2 (configuration not stated),4.31%
7,O=C(NNC(=O)c1cnccc1C(F)(F)F)c1ccc(Cl)cc1,-3.08%
8,O=C(CCCn1c(SCC(=O)c2ccccc2)nc2ccccc2c1=O)NCC1CCCO1 (configuration not stated),-0.5%
9,CC(/C=N/NC(=O)c1cc(-c2ccc3ccccc3c2)n[nH]1)=C\c1ccco1,-15.2%
10,Cc1cccc(COc2ccccc2/C=N/Nc2ccc([N+](=O)[O-])cc2)c1,23% (active)
11,Cc1cc(C)cc(OCC(=O)NC(C)c2ccccc2)c1 (configuration not stated),-2.91%
12,O=C(CNC(=O)c1ccccc1F)c1ccc(Br)cc1,0.62%
13,Cc1ccc(N/C(N)=N/c2nc(C(F)(F)F)cc(C(F)(F)F)n2)cc1,-3.46%
14,COc1ccc(-c2nc(CS(=O)CC(=O)NCc3ccccc3)c(C)o2)cc1OC (configuration not stated),0.72%
15,Cc1noc(C)c1S(=O)(=O)N(C)Cc1ccccc1,-2.49%
16,Fc1ccccc1N=C1Nc2cccc3cccc1c23,3.49%
17,CC(C)N1CCC(N2CCN(Cc3cccnc3)CC2CCO)CC1 (configuration not stated),1.03%
18,O=C(COC(=O)/C=C/c1cn(-c2ccccc2)nc1-c1cccnc1)Nc1ccc(Cl)cc1Cl,-13.2%
19,FC(F)(F)c1cc(-c2ccco2)nc(NCc2ccc(Cl)cc2)n1,-10.7%
20,O=C(CCn1c(SCC(=O)c2ccccc2)nc2ccccc2c1=O)NCc1ccc(F)cc1,27.5% (active)
21,O=C(O)c1cccc(N2C(=O)Nc3ccccc3N2O)c1,0.58%
22,O=C(COc1ccccc1)Nc1nonc1NC(=O)COc1ccccc1,-1.87%
23,Cc1c(C(=O)N2CCCc3ccccc32)oc2ccccc12,0.38%

row,SMILES,inhibition
1,Cc1cccc(-c2nc(Nc3ccc(O)cc3)c3ccccc3n2)c1,29.1% (active)
2,COc1ccc(-c2csc(NC(=O)COC(=O)Cc3ccc(Cl)cc3Cl)n2)cc1,25.7% (active)
3,COc1ccc2oc(=O)c(C(=O)NCc3ccccn3)cc2c1,1.13%
4,CC(=O)Nc1cccc(Nc2nc(-c3cccs3)nc3ccccc23)c1,-19.2%
5,O=C(NC1CC1)c1cccc(Br)c1,-0.72%
6,N=C1C(=O)OCC1c1ccccc1NC(=O)CN1CCCCC1 (configuration not stated),-3.29%
7,N#CCC(=O)N/N=C/c1cn(Cc2ccc3ccccc3c2)c2ccccc12,-6.56%
8,COc1ccccc1NS(=O)(=O)c1ccc(C)c(C(=O)NCC(c2ccco2)N(C)C)c1 (configuration not stated),-0.42%
9,Cc1cc(C)c2c(Cn3ccnc3)cc(=O)oc2c1,-0.08%
10,Cc1ccccc1NC(=O)CSC1=NCCN1,-0.3%
11,C=CCn1c(SCc2csc(C)n2)nc2scc(-c3ccc(C)o3)c2c1=O,0.24%
12,Cc1cc(C)c(C2C3=C(Nc4c2c(C)nn4-c2ccccn2)c2ccccc2C3=O)c(C)c1 (configuration not stated),-5.56%
13,Cc1ccc(-c2ccnc3[nH]n(-c4ccccc4)c(=O)c23)cc1,-1.58%
14,Cc1nn(Cc2ccccc2)c2c1C(c1ccccc1)C(C#N)=C(N)O2 (configuration not stated),4.14%
15,CCOc1ccc(NC(=O)COc2ccc(S(=O)(=O)N3CCCC3)cc2)cc1,-2.57%
16,Cc1nc2scc(-c3cccs3)c2c(=O)n1N,7.81%
17,C=C1C2C[C@H](O)C(C)(C)[C@@]2(O)[C@H](O)C[C@]23C[C@@](C)(O)[C@H](CC[C@H]12)[C@H]3O (some centres not stated),-4.05%
18,C/C=C/C(=O)Nc1ccc(N2CCN(c3ccc(C(F)(F)F)cn3)CC2)nc1,8.22%
19,Cc1ccc(NS(=O)(=O)c2ccc(C)c(NC(=O)COc3ccc4ccccc4c3)c2)c(C)c1,-29.8%
20,COc1ccc(Nc2ncc(C(=O)N3CCN(c4ccccc4OC)CC3)c3ccccc23)cc1,5.14%
21,COc1ccc2nc(NC(=O)NC3CCCCC3)sc2c1,4.3%
22,COC(C[C@@H](O)C[C@H](O)[C@H](C)OCc1ccccc1)OC,4.92%
23,COc1ccc(NC(=S)SC)cc1OC,2.25%

row,SMILES,inhibition
1,COCC(C)NC(=O)CSc1nc2nn(-c3ccccc3)c(=O)c-2c2n1CCCCC2 (configuration not stated),0.63%
2,Cc1cc2nc3c(=O)n(Cc4ccccc4)c(=O)[nH]c3nc2cc1N,20.1% (active)
3,O=[N+]([O-])c1cc(Cl)cc(/C=N/NC(=S)Nc2cc(S(=O)(=O)N3CCOCC3)ccc2Cl)c1O,49.6% (active)
4,COc1ccc2nc(NC(=O)c3ccc(Br)s3)sc2c1,-2.97%
5,O=C(N/N=C/c1cc(Cl)cc([N+](=O)[O-])c1O)C(O)(c1ccccc1)c1ccccc1,7.58%
6,CC(C)(C)OC(=O)NNc1c2ccccc2nc2ccccc12,10.9%
7,CSCCC1NC2(C(=O)Nc3ccc(Cl)cc32)[C@@H]2C(=O)N(C3CCCC3)C(=O)[C@H]12 (some centres not stated),-1.72%
8,CCOc1ccc(S(=O)(=O)Nc2nccs2)cc1,2.3%
9,COCCNC(=O)Nc1ccc2nc(-c3ccco3)c(-c3ccco3)nc2c1,63.8% (active)
10,CC(Cc1cccs1)N(Cc1ccc(Cl)cc1)C(=O)c1ccncc1 (configuration not stated),0.27%
11,O=C(O)COc1ccc(-c2nccc(-c3cccs3)n2)cc1,-4.89%
12,COc1ccc(/C=C/C(=O)OCC(=O)Nc2cccc(Oc3ccccc3)c2)c(OC)c1,21.4% (active)
13,CC(=O)Nc1cccc(-c2csc(Nc3cccc(C)n3)n2)c1,5.89%
14,O=C(CN(Cc1ccccc1)C(=O)CCC(=O)Nc1ccccn1)NCCc1ccccc1,0.27%
15,COCCNC(=O)c1ccccc1NS(=O)(=O)c1ccc(C)c([N+](=O)[O-])c1,-2.57%
16,COc1ccc2nc(SCc3ccccc3)nc(C)c2c1,-2.64%
17,O=C1N[C@@H](Cc2ccccc2)C(=O)N2[C@@H]3N(S(=O)(=O)c4ccc(F)cc4)c4ccccc4[C@]3(Br)C[C@@H]12,2.06%
18,CO/N=C/c1ccc(N2CCN(C(=O)c3cccc(Cl)c3)CC2)c([N+](=O)[O-])c1,4.08%
19,COc1ccc(CNC(=O)CN(C(=O)c2csnn2)c2cnc3ccccc3c2)cc1,2.77%
20,Cc1ccc(C2Nc3cccc4cccc(c34)N2)cc1,10.3%
21,Nc1ccc2nc3c(=O)[nH]c(=S)[nH]c3nc2c1,29.3% (active)
22,CCn1cc(CN2CCCC(CNS(=O)(=O)Cc3ccccc3)C2)cn1 (configuration not stated),-2.99%
23,Oc1ccc(/C=N/Nc2nc(-c3ccccc3F)nc3ccccc23)c(O)c1,41% (active)

row,SMILES,inhibition
1,Cc1nc2ccccc2nc1N/N=C/c1ccc(O)cc1O,5.03%
2,CSc1c(SCc2ccccc2)cnn(Cc2ccccc2)c1=O,52.1% (active)
3,Clc1ccccc1CSc1nnc(-c2ccco2)c(-c2ccco2)n1,18.8% (active)
4,Cn1cnnc1Sc1ccc(S(C)(=O)=O)cc1[N+](=O)[O-],0.49%
5,CCc1ccc2ncc(C(=O)c3ccccc3)c(N3CCOCC3)c2c1,0.71%
6,COc1cc(NC(=O)COC(=O)c2cnc(C)cn2)c(C)cc1[N+](=O)[O-],-0.2%
7,COc1ccc(N2CC(C(=O)NCCN3C(=O)S/C(=C\c4cccnc4)C3=O)CC2=O)c(OC)c1 (configuration not stated),65.4% (active)
8,O=Cc1c(NCCCN2CCCC2=O)c2ccccc2[nH]c1=O,0.62%
9,Cc1cccc(N=Nc2c(C)[nH]n(-c3ccccc3)c2=O)c1,4.19%
10,COC(=O)c1cc(N2CCNCC2)nc2ccccc12,1.69%
11,COc1cc(OC)cc(C(=O)NCCSCc2ccc(Cl)cc2)c1,-2.49%
12,COc1ccccc1C1C(C#N)=C(N)Oc2c1c(-c1ccccc1)nn2-c1ccccc1 (configuration not stated),24.5% (active)
13,COC(=O)c1cc(-c2cccs2)nc2ccccc12,-5.99%
14,CCCCCCC(=O)Nc1nc(C)c(-c2csc(Nc3cccc(OC)c3)n2)s1,12.5%
15,Cc1cc(/C=N/NC(=O)c2cccnc2)c(C)n1CC(C)C,0.13%
16,Fc1cccc(Cl)c1CSc1ccc(-c2ccco2)nn1,-2.56%
17,COc1cccc(C(=O)N2CCC(n3nccc3NC(=O)C3CCOC3)CC2)c1 (configuration not stated),5.08%
18,Cc1ccc(C2C3=C(Nc4[nH]n(-c5ccccc5)c(=O)c42)c2ccccc2C3=O)cc1 (configuration not stated),34.1% (active)
19,COC(=O)CSc1nccc(-c2cccs2)n1,25.3% (active)
20,O=C(N/N=C/c1cccnc1)c1cc2ccccc2cc1O,3.37%
21,COC(=O)c1sc(=S)n(-c2ccc(Cl)cc2)c1C,0.66%
22,CC(O)c1ccc(OCCN(C)c2ccccn2)cc1 (configuration not stated),8.79%
23,Cc1ccccc1OCCOc1ccc([N+](=O)[O-])cc1/C=N/n1cnnc1,-2.64%
